# Measurements reported in PubChem BioAssay (NCI).
# Compounds without any hit were thinned out: in the full panel of roughly 83,000, 20% have a hit.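 The test compound was applied at a single concentration to cells in 96-well plates for 48 hours, and percent growth was recorded.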 Activity calls are given as the source filed them. The calls were made as follows: active = growth percent below 10; inactive = the rest.
# Test system: MALME-3M melanoma
# Test: NCI-60 one-dose screen, 48 h (100 = growth as untreated, 0 = no growth, -100 = all killed)
# Details: 10 µM unless noted
row,Structure (SMILES),growth
1,O=C1/C(=C/c2ccc(O)cc2)COc2ccc(-c3ccccc3)cc21,116% (inactive)
2,CC(=O)N1N=C(c2cccc(Nc3ccncc3)c2)CC1c1ccc2c(c1)OCO2 (stereo not drawn),74.9% (inactive)
3,Clc1nc(Cl)c2ncn(CCOCCn3cnc4c(Cl)nc(Cl)nc43)c2n1,-73.2% (active)
4,COc1ccc(/C=C2\COc3ccc(-c4ccccc4)cc3C2=O)cc1O,74.7% (inactive)
5,Cc1c2c(cc[n+]1Cc1ccccc1)c1ccc(OCC3CCCCC3)cc1n2CC1CCCCC1,-70.3% (active)
6,CC[N+](CC)(CCCC(C)[N+]1(Cc2ccccc2)C(C)=CC=C1C)Cc1ccccc1 (stereo not drawn),87.8% (inactive)
7,CN1C(=O)N(C)[C@H]2NC(NN)=N[C@H]21,94.3% (inactive)
8,O=C(Nc1cccc(Cl)c1)Oc1c(Br)c(Br)c(Br)c(Br)c1Br,90.7% (inactive)
9,NC(=O)c1ncn(C2OC(CO)C(O)C2O)n1 (stereo not drawn),93.8% (inactive)
10,COc1cc(/C=C/C(=O)c2c(C)oc3nc[nH]c(=O)c23)ccc1O,103% (inactive)
11,COc1cc(NCCCN(CC(C)C)CC(C)C)c2ncccc2c1,102% (inactive)
12,O=[N+]([O-])c1cccc(-c2nc(-c3ccc(Cl)cc3Cl)cn2-c2ccccc2)c1,128% (inactive)
13,O=C(N/N=C/c1ccc(F)cc1)c1ccccc1Nc1cccc(C(F)(F)F)c1,111% (inactive)
14,COc1ccc(Cn2nc(-c3cc(OC)c(OC)c(OC)c3)c3c2CCc2cnoc2-3)cc1OC,78% (inactive)
15,Fc1ccc(C2CC(c3cccc(Nc4ccncc4)c3)=NN2c2ccccc2)cc1 (stereo not drawn),-5.72% (active)
16,CCn1cc(C2NC(=O)c3ccccc3N2)c2cccc(C)c21 (stereo not drawn),48% (inactive)
17,Cc1nc2sc(C(=O)Nc3ccccc3)c(N)c2cc1C(=O)c1ccc(C(F)(F)F)cc1,101% (inactive)
18,CC(=O)c1c(C)[nH]c(-c2nc3ccc(N4CCN(C)CC4)cc3[nH]2)c1-c1ccccc1,23.7% (inactive)
19,CCC1(CC)NC(=O)c2c(c3ccc(Cl)c(Cl)c3n2C)C1C#N (stereo not drawn),109% (inactive)

row,Structure (SMILES),growth
1,O=C(Nc1ccc(F)cc1)c1c(NC(=O)C(F)(F)F)sc2c1CCCCC2,-21.1% (active)
2,O=C(NCCN1CCOCC1)OCc1nc2nc(Cl)nc(N3CCOCC3)c2[nH]1,50% (inactive)
3,CC(C)[N+](C)(CCOC(COc1ccccc1)COc1ccccc1)C(C)C,105% (inactive)
4,COc1ccc(C(=O)c2cc3c(N)c(C(=O)Nc4cccc(Cl)c4C)sc3nc2C)cc1,54.5% (inactive)
5,COc1ccccc1/C=C1\Oc2cc(OCCCN3CCCC3)ccc2C1=O,96.5% (inactive)
6,CCc1nc(C)cn1C(=O)OCc1nc2nc(Cl)nc(N3CCOCC3)c2[nH]1,-67.8% (active)
7,CN1CCN(c2cc(F)c(NC3=C(Cl)C(=O)c4ncccc4C3=O)c(F)c2)CC1,-96.1% (active)
8,COc1ccc(Cl)cc1NC(=O)c1c(NC(=O)C(F)(F)C(F)(F)F)sc2c1CCCCC2,-24.5% (active)
9,COc1ccccc1/C=C1\COc2ccc(-c3ccccc3)cc2C1=O,73.7% (inactive)
10,O=C(O)CCCCCCCCCCCCCCC(=O)O,101% (inactive)
11,NC(=O)C1(N2CCCCC2)CCN(CCCC(=O)c2ccc(F)cc2)CC1,57.1% (inactive)
12,CCN1C(=O)/C(=c2\sc3n(c2=O)NC2C(N=3)N(CC)C(=O)N2CC)c2ccccc21 (stereo not drawn),36.7% (inactive)
13,CCCCCCCCCCCCCCCC(=O)OC[C@@]1(O)C[C@@]23CC[C@@H]4C(C)(C)[C@H](O)CC[C@@]4(C)[C@@H]2CC[C@H]1C3,114% (inactive)
14,CCOC(=O)c1ccc(Nc2ccnc(SCC(=O)c3ccc(C#N)cc3)n2)cc1,80.9% (inactive)
15,O=S(=O)(c1cccc(NC2=Nc3cccc4cccc2c34)c1)N1CCCC1,64.1% (inactive)
16,COc1ccccc1N1CCN(C(=O)c2ccc3nc(NC(=O)c4ccc(NCCc5ccccc5)c([N+](=O)[O-])c4)sc3c2)CC1,45.6% (inactive)
17,CCN(CC)CCOC(COc1cc(C)cc(C)c1)COc1cc(C)cc(C)c1,13.6% (inactive)
18,COc1ccc(Nn2c(SCC(=O)Nc3nc(-c4ccc(Cl)cc4)cs3)nc(C)c2C)cc1,99.1% (inactive)
19,CC1=CC2(C)/C=C(C)/C=C\CC(O)/C=C3/C=CC(=C4C(=O)OC2(CC1C)C4=O)OC3 (stereo not drawn),-96.3% (active)
